Common to all, as to assay: DAPPL (digital affinity profiling via proximity ligation, sequencing); 10 mM Tris-HCl pH 7.5, 50 mM NaCl, 1 mM DTT, 4% glycerol, room temperature, 30 min; GST-TFs on glutathione beads, 16-mer random dsDNA library, 0.1% formaldehyde crosslink after washing; high values mean tight binding
The target in assay [1] is T1, FLI1 (Homo sapiens, UniProt Q01543 1-452).
T1 sequence: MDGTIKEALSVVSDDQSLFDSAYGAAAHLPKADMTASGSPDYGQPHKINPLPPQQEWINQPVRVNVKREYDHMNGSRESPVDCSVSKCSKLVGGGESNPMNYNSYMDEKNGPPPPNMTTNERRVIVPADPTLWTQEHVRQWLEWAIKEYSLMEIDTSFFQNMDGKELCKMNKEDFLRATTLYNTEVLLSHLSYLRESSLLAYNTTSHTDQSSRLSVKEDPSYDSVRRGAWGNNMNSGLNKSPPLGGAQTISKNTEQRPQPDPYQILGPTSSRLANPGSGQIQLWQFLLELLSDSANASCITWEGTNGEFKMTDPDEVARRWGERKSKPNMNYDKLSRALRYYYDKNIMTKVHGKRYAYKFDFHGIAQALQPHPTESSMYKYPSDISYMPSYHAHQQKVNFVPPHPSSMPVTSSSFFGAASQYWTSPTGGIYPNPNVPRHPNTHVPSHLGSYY
The following applies: protein: recombinant; tags: N-terminal GST; dsDNA, one strand shown. The method in brief: (§1)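 Pools were built from human transcription factors expressed in yeast as GST fusions, captured on glutathione beads and DNA-barcoded, along with a tag-only sample. Incubation with 200 nmole of a 16-mer random double-stranded DNA library lasted 30 min at room temperature in Tris/NaCl/DTT/glycerol buffer, and was followed by washing, 0.1% formaldehyde crosslinking, proximity ligation, PCR amplification and Illumina NextSeq500 sequencing. Binding signal is the quotient of each hexamer's read frequency for a factor and its frequency for the tag-only sample.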

Assay [2] addresses T2, ELK1 (Homo sapiens, UniProt P19419 1-428).
T2 sequence: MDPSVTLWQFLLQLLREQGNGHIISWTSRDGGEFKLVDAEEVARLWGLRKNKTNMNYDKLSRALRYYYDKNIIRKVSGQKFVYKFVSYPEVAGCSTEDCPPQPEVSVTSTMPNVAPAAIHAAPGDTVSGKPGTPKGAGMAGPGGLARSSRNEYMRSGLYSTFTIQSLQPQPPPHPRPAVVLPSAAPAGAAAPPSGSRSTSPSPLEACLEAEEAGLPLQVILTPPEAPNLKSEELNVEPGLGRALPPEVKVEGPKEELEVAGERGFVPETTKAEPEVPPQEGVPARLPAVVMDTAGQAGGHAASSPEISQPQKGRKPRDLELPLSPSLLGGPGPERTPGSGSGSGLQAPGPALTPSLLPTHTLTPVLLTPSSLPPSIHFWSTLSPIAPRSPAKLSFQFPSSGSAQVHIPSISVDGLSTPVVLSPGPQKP
The following applies: protein: recombinant; tags: N-terminal GST; dsDNA, one strand shown. The method, boiled down: as §1

The target in assay [3] is T3, GABPA (Homo sapiens, UniProt Q06546 1-454).
T3 sequence: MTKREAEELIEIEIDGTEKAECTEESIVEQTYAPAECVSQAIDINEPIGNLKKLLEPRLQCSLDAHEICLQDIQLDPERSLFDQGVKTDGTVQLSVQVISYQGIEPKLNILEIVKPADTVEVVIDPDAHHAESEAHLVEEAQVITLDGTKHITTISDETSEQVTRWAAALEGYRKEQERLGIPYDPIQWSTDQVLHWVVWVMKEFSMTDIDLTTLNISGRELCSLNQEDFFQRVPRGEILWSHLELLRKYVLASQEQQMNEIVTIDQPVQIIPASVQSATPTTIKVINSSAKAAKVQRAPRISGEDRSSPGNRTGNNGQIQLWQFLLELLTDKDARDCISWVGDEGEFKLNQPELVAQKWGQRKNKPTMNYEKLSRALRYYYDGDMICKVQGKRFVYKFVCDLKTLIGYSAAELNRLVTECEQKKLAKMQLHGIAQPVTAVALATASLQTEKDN
To be noted: protein: recombinant; tags: N-terminal GST; dsDNA, one strand shown. The method in brief: as §1

Assay [4] has as its target T4, ERG (Homo sapiens, UniProt P11308 1-479).
T4 sequence: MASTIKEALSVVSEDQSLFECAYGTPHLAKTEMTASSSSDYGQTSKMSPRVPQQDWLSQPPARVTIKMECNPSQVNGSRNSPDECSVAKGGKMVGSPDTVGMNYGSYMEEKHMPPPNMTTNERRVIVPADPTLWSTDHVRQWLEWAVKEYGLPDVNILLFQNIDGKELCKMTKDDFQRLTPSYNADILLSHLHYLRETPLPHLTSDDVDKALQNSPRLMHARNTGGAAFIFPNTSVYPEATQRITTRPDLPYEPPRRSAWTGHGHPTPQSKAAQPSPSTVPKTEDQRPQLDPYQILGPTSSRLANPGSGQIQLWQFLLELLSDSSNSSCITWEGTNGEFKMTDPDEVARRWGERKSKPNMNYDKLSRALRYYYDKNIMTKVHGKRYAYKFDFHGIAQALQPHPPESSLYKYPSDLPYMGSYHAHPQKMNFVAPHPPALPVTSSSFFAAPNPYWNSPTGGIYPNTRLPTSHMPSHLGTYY
The following applies: protein: recombinant; tags: N-terminal GST; dsDNA, one strand shown. The method in brief: as §1

Assay [5] concerns the target ELF1 (Homo sapiens, UniProt P32519 1-619). The following applies: protein: recombinant; tags: N-terminal GST; dsDNA, one strand shown. The method in brief: as §1
The target in assay [6] is T5, EHF (Homo sapiens, UniProt Q9NZC4 1-300).
T5 sequence: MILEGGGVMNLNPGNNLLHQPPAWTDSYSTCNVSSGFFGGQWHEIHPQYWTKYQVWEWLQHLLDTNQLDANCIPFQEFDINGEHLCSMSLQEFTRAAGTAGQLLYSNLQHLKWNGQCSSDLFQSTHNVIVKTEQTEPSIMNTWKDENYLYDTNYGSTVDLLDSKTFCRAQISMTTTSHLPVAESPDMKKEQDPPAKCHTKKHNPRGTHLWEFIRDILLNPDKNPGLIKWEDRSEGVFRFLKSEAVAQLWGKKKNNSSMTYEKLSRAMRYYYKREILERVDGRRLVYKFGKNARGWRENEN
The following applies: protein: recombinant; tags: N-terminal GST; dsDNA, one strand shown. The method in brief:
as §1

For assay [7], the target named is SPI1 (Homo sapiens, UniProt P17947 1-270). The following applies: protein: recombinant; tags: N-terminal GST; dsDNA, one strand shown. The method, boiled down: as §1
Assay [8] deals with SPIB (Homo sapiens, UniProt Q01892 1-262). To be noted: protein: recombinant; tags: N-terminal GST; dsDNA, one strand shown. The method in brief: as §1
Assay [9] addresses T6, ELK3 (Homo sapiens, UniProt P41970 1-407).
T6 sequence: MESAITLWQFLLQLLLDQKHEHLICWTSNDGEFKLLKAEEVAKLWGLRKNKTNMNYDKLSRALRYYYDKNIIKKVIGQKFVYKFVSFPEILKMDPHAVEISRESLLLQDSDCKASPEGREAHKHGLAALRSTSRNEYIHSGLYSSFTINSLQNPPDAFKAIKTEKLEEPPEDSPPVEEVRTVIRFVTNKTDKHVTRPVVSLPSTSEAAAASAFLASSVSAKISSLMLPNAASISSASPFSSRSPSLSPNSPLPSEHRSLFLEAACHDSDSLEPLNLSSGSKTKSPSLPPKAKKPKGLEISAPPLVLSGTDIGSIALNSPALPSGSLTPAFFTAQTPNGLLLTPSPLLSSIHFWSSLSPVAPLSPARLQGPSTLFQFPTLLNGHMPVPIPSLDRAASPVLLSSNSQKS
To be noted: protein: recombinant; tags: N-terminal GST; dsDNA, one strand shown. The method, boiled down:
as §1

Assay [10] deals with T7, FEV (Homo sapiens, UniProt Q99581 1-238).
T7 sequence: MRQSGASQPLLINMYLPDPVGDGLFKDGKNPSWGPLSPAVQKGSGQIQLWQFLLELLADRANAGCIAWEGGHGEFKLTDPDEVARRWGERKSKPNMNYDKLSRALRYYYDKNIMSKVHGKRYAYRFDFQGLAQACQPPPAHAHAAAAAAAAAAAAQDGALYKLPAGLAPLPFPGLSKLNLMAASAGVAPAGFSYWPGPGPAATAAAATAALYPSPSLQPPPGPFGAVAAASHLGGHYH
To be noted: protein: recombinant; tags: N-terminal GST; dsDNA, one strand shown. The method, boiled down:
as §1

The target of assay [11] is ETV5 (Homo sapiens, UniProt P41161 1-510). To be noted: protein: recombinant; tags: N-terminal GST; dsDNA, one strand shown. The method in brief: as §1
For assay [12], the target named is HSF1 (Homo sapiens, UniProt Q00613 1-529). The following applies: protein: recombinant; tags: N-terminal GST; chain copies: 3; dsDNA, one strand shown. The method, boiled down: as §1
Assay [13] concerns the target T8, SPIC (Homo sapiens, UniProt Q8N5J4 1-248).
T8 sequence: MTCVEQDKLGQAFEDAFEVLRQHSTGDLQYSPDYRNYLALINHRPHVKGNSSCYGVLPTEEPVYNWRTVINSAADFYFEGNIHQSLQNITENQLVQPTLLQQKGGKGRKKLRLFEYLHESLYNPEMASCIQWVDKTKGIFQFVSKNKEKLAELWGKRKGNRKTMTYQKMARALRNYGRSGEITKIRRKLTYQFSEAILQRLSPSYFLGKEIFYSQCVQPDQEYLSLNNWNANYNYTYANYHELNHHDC
The following applies: protein: recombinant; tags: N-terminal GST; dsDNA, one strand shown. The method in brief: as §1

Assay [14] has as its target ELF4 (Homo sapiens, UniProt Q99607 1-663). To be noted: protein: recombinant; tags: N-terminal GST; dsDNA, one strand shown. The method, boiled down:
as §1

Assay [15] concerns the target T9, ELK4 (Homo sapiens, UniProt P28324-2 1-405).
T9 sequence: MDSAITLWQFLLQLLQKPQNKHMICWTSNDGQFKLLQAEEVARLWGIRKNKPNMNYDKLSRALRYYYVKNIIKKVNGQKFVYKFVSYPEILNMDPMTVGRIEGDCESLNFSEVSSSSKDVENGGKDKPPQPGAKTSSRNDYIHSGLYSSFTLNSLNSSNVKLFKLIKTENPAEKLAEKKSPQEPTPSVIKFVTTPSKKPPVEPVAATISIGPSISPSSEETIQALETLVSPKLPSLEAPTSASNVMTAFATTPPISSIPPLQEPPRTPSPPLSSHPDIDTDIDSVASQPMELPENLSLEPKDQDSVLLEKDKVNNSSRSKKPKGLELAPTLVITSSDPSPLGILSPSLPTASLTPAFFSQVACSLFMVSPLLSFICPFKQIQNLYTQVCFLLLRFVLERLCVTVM
The following applies: protein: recombinant; tags: N-terminal GST; dsDNA, one strand shown. The method in brief:
as §1

For assay [16], the target named is T10, ETV2 (Homo sapiens, UniProt O00321 1-342).
T10 sequence: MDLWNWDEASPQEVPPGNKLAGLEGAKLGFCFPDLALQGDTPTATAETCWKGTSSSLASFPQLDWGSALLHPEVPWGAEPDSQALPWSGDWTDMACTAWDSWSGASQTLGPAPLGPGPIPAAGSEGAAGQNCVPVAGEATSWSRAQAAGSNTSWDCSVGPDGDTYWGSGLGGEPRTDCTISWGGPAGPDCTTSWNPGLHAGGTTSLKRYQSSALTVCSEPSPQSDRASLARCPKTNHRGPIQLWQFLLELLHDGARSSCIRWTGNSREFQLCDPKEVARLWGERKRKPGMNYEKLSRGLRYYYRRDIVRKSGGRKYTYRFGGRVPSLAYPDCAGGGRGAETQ
The following applies: protein: recombinant; tags: N-terminal GST; dsDNA, one strand shown. The method, boiled down: as §1

The target in assay [17] is T11, ELF3 (Homo sapiens, UniProt P78545 1-371).
T11 sequence: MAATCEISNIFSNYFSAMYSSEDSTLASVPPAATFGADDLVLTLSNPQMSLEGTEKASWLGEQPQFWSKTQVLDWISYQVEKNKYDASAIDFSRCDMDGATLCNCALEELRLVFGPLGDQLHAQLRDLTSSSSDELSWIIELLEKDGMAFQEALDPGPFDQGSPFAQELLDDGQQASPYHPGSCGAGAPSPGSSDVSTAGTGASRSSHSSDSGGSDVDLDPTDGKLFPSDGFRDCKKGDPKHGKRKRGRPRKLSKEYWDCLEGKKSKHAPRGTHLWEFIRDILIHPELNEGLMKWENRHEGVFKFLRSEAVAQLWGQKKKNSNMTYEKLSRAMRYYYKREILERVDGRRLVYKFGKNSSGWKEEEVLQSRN
To be noted: protein: recombinant; tags: N-terminal GST; dsDNA, one strand shown. The method, boiled down:
as §1

Assay [18] has as its target CRX (Homo sapiens, UniProt O43186 1-299). To be noted: protein: recombinant; tags: N-terminal GST; dsDNA, one strand shown. The method in brief:
as §1

Assay [19] concerns the target ETV1 (Homo sapiens, UniProt P50549 1-477). To be noted: protein: recombinant; tags: N-terminal GST; dsDNA, one strand shown. The method in brief: as §1

Sequence of ELF4 (Q99607 whole entry): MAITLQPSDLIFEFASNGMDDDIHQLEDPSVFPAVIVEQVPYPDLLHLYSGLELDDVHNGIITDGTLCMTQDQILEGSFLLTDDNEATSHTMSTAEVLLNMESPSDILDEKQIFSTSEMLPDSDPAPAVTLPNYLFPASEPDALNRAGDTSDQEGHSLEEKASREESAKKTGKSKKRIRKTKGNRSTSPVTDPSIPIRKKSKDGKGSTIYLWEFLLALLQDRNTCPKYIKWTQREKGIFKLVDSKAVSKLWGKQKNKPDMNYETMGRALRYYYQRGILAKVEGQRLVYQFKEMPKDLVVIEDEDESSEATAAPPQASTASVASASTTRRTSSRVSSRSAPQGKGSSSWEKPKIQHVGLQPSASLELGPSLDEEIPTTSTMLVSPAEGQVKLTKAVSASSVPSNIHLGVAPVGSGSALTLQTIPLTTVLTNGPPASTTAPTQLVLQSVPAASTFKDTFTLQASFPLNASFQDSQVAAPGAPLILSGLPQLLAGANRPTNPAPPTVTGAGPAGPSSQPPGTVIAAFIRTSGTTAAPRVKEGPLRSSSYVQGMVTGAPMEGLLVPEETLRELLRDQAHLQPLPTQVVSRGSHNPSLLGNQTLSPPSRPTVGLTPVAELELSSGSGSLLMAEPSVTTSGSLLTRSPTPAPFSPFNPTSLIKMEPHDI
Sequence of ELF1 (P32519 whole entry): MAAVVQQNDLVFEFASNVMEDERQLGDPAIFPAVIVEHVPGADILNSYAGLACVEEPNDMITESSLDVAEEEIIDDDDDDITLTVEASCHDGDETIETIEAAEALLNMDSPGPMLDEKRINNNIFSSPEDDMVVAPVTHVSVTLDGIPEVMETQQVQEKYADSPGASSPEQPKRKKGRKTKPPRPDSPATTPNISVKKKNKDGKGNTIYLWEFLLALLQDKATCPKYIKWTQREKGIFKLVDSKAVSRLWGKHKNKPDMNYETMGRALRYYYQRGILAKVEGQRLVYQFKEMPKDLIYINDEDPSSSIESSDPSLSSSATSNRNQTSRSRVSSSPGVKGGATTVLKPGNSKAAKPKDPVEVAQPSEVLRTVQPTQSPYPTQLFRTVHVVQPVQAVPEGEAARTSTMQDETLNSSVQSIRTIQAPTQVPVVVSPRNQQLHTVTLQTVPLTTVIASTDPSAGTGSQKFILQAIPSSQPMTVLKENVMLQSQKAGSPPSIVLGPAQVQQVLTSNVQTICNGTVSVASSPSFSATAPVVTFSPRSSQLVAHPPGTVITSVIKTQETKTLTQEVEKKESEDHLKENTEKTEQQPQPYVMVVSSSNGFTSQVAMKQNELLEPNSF
Sequence of ETV5 (P41161 whole entry): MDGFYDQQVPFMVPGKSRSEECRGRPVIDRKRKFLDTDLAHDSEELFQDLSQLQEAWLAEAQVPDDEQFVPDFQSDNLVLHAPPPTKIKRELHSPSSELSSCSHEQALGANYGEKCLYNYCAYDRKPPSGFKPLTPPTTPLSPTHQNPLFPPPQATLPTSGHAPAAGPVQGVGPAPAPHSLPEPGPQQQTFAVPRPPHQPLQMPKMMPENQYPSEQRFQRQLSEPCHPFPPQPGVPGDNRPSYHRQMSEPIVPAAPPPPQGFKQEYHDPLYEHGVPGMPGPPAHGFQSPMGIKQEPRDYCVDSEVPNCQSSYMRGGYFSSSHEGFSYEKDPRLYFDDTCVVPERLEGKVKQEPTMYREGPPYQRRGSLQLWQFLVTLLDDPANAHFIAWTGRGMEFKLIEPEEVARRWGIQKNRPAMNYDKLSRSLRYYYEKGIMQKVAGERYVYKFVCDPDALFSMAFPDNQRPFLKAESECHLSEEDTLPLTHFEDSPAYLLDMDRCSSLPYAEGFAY
Sequence of HSF1 (Q00613 whole entry): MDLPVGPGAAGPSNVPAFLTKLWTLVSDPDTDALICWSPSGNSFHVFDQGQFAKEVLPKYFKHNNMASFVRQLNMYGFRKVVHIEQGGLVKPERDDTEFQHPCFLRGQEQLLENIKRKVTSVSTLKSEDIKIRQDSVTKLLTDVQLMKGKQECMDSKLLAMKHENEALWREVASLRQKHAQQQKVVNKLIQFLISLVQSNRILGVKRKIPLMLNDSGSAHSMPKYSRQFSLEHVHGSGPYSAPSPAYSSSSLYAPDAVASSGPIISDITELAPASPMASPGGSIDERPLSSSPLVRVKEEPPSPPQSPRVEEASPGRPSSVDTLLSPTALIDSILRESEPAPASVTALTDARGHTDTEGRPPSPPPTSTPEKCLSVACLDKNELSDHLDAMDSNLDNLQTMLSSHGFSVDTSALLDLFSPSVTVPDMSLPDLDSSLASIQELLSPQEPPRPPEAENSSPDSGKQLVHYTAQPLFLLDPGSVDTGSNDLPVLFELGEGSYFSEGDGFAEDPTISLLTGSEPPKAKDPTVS
Sequence of SPIB (Q01892 whole entry): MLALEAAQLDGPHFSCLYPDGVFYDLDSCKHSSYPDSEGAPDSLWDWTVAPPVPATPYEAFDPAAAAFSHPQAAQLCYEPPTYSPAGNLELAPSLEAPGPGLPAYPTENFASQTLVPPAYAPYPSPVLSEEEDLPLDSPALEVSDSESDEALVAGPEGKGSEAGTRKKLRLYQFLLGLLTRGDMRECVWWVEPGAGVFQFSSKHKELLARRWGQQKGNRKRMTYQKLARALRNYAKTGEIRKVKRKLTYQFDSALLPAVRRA
Sequence of ETV1 (P50549 whole entry): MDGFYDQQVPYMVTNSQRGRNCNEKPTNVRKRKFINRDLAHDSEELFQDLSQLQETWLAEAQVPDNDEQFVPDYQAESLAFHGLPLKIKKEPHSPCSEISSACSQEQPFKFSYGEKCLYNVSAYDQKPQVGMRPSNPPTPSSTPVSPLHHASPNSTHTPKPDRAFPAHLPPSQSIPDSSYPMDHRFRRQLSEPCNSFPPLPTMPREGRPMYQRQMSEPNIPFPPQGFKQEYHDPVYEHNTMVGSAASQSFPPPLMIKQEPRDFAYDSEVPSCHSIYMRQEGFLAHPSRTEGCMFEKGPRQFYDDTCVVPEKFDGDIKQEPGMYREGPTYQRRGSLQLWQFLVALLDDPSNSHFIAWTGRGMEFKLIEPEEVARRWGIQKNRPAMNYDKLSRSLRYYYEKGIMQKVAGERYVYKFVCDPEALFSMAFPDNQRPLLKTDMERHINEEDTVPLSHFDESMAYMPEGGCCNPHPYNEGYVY
Sequence of CRX (O43186 whole entry): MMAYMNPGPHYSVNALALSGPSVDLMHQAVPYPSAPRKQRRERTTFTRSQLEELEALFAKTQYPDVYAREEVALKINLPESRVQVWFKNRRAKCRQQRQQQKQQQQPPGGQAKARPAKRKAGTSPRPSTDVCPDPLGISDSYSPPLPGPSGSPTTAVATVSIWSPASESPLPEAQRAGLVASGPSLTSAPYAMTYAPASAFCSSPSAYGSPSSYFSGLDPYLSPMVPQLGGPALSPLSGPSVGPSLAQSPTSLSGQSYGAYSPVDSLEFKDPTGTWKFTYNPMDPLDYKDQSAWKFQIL

Consider TGGAAT, for which the binding signal is 1.36 fold enrichment (6-mer frequency, TF over GST control) in [1]; 1.21 fold enrichment (6-mer frequency, TF over GST control) in assay [2]; 1.3 fold enrichment (6-mer frequency, TF over GST control) in [3]; 1.25 fold enrichment (6-mer frequency, TF over GST control) in assay [4]; 1.22 fold enrichment (6-mer frequency, TF over GST control) in assay [5]; 1.19 fold enrichment (6-mer frequency, TF over GST control) in assay [6]. The binding signal was 1.25 fold enrichment (6-mer frequency, TF over GST control) in assay [7]; 1.21 fold enrichment (6-mer frequency, TF over GST control) in assay [8]; 1.25 fold enrichment (6-mer frequency, TF over GST control) in assay [9]; 1.21 fold enrichment (6-mer frequency, TF over GST control) in [10]; 1.22 fold enrichment (6-mer frequency, TF over GST control) in [11]; 2.63 fold enrichment (6-mer frequency, TF over GST control) in assay [12]. The binding signal in assay [13] is 1.22 fold enrichment (6-mer frequency, TF over GST control); in assay [14] it was 1.14 fold enrichment (6-mer frequency, TF over GST control); in assay [15], 1.21 fold enrichment (6-mer frequency, TF over GST control); in assay [16], 1.47 fold enrichment (6-mer frequency, TF over GST control); in assay [17], 1.21 fold enrichment (6-mer frequency, TF over GST control); in assay [18], 1.77 fold enrichment (6-mer frequency, TF over GST control). The binding signal in assay [19] was 1.24 fold enrichment (6-mer frequency, TF over GST control).

The values above are taken from PMC7862700, “An all-to-all approach to the identification of sequence-specific readers for epigenetic DNA modifications on cytosine”.
